Screens (PubChem)
Hits are enriched below; roughly 14% of the tested compounds scored in any of these assays.
Pf growth 48h – Primary qHTS for delayed death inhibitors of the malarial parasite plastid, 48 hour incubation. AID 504832, 2011. Potency, µM (highest dose often 28.7 µM), for the others: at the highest dose activity change, negative = inhibition, hits mostly inhibitors. P. falciparum luciferase growth in erythrocytes, 48 h. actives 5.9% (n = 310,000); note: potency is the fitted concentration of half-maximal effect
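Cell-based growth assay: transgenic P. falciparum expressing firefly luciferase, cultured in red cells within RPMI 1640 containing 0.5% w/v Albumax, 24 mM bicarbonate and gentamycin. A drop in luciferase activity indicates inhibition.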
Sm TGR block – qHTS Assay for the Inhibitors of Schistosoma Mansoni Peroxiredoxins; Schistosoma mansoni thioredoxin glutathione reductase (TGR), Q962Y6; purified TGR, DTNB reduction, TNB absorbance 405 nm; Potency, µM (doses to about 114 µM), inactives show top-dose activity change, negative = inhibition, most hits filed as inhibitors; actives 3% (n = 360,000); AID 485364, 2010; note: potency is the fitted concentration of half-maximal effect; nearly all actives have a fitted effect of over 60% in size
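Kinetic colorimetric format: TGR-catalysed, NADPH-driven DTNB reduction monitored via TNB absorbance. Enzyme dispensed at 20 nM; compound exposure 15 min at room temperature before reaction start.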
Giardia FBPA inh – qHTS Assay for Inhibitors of Fructose-1,6-bisphosphate Aldolase from Giardia Lamblia | actives 0.71% (n = 290,000) | AID 2451, 2010 | Potency, µM (highest dose often 59.6 µM), without a hit: top-dose activity, negative = inhibition, hits mostly inhibitors | purified Giardia FBPA | A8B2U2; note: potency is the fitted concentration of half-maximal effect; nearly all actives have a fitted effect of over 55% in size
Target sequence (A8B2U2 whole entry, looked up): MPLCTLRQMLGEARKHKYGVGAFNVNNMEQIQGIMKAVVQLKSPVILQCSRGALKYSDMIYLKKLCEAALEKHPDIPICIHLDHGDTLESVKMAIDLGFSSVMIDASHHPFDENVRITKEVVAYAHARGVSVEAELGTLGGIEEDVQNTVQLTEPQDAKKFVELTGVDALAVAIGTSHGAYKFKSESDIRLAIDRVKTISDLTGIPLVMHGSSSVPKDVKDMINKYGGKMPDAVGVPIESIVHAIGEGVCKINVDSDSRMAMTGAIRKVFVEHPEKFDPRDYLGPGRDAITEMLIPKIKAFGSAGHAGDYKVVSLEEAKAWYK
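Giardia FBPA (40 nM reagent) was preincubated 10 min at RT with compound (up to 57.5 uM final), then substrate plus GAPDH/TPI/NAD/arsenate coupling system with diaphorase/resazurin was added; resorufin fluorescence (525/598 nm) was read after 20 min.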
HCMV inh – qHTS Assay for inhibitors of the human cytomegalovirus (HCMV); HFF cells, HCMV-luciferase reporter, 72 h; stronger effect = lower value; activity change, negative = inhibition, % at 57.5 µM; actives 4.5% (n = 410,000); AID 1259415, 2018; in the data active = activity change below about -60%; inconclusive = no clear call, values can overlap the other calls; inactive = above about -39%
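Luciferase read-out from HCMV-luciferase-infected HFFs (MOI 1 PFU/cell) 72 h post infection at 37C; compounds added after 16 h cell attachment; activity normalized between buffer-only basal and Salinomycin (10uM) inhibitor controls.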
Pf growth 96h – Primary qHTS for delayed death inhibitors of the malarial parasite plastid, 96 hour incubation | P. falciparum luciferase reporter growth, 96 h | Potency, µM (top dose mostly 28.7 µM), inactives show at the top dose activity change, negative = inhibition, actives largely listed as inhibitors | actives 6.9% (n = 320,000) | AID 504834, 2011; note: potency is the fitted concentration of half-maximal effect
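Two parasite generations (96 h, 37 C, 5% CO2) of compound exposure in infected erythrocytes (0.05% parasitemia, 2% hematocrit). Luciferase-reporter P. falciparum; decreased luminescence indicates inhibited growth, aimed at apicoplast-acting delayed death.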
* hit, by the source's call; ? = inconclusive; nt = not tested or not shown; [ ] = remark or other dose. Unless noted, calls come from the whole dose curve; as a rule, active = well fitted curve in the direction sought with a large enough effect; inconclusive = small, poorly fitted or top-dose-only effect, or another doubt; inactive = no such curve, though single readings can be large; an effect the other way counts as inactive or inconclusive. % is set by controls: 0 for no effect and ±100 for the full control effect.

SMILES	Pf growth 48h	Sm TGR block	Giardia FBPA inh	HCMV inh	Pf growth 96h
Cc1cc2c(N=O)c(NO)ccc2[nH]1	3.7µM*	-34%	?	nt	41%
CCOC(=O)Cc1csc(NC(=O)/C=C/c2ccc(Cl)cc2)n1	52%	5%	4%	?	?
Cc1ccc(C)c(NC(=S)Nc2cccnc2)c1	-8%	?	-3%	-1	5%
O=C(CCN1CCOCC1)c1ccc(N2CCCCC2)cc1	-1%	14µM*	nt	-13	22%
Cc1ccc(NC(=O)C(c2ccccc2)N2CCN(CC(=O)N3CCOCC3)CC2)cc1 (centres undefined)	?	-22%	nt	-8	-27%
CCN1CCN(c2ccc(N3CCN(S(=O)(=O)c4cc([N+](=O)[O-])ccc4C)CC3)nn2)CC1	10µM*	-8%	nt	-29	?
CCNC(=O)COc1ccc(/C=C2\COc3ccccc3C2=O)cc1OC	?	40µM*	4%	73	-22%
Cc1ccc(NC(CNS(=O)(=O)c2ccc(Cl)cc2)c2ccccc2)cc1 (centres undefined)	24%	-3%	-4%	-80*	?
C/C=C\C=C/C(=O)Nc1cccc(C2=NOC3(C2)C[C@@H](C(N)=O)N(C(=O)C2(C)CC2)C3)c1 (some centres undefined)	56%	1.8µM*	-12%	45	50%
Cc1ccn2c(Nc3ccccc3)c(-c3ccccn3)nc2c1	2.1µM*	-1%	-27%	0	139%
COC(=O)c1sccc1NC(=O)NC1CCCCC1	74%	7%	-7%	-9	-7%
CCO[C@@H]1OC(C(=O)O)=C[C@H](c2cn(C(C)=O)c3ccccc23)[C@H]1CCCO	nt	nt	nt	1	nt
Cc1cc(=O)c(C(=O)O)c(C)n1-c1ccccc1	nt	nt	nt	-62*	nt
O=C(Nc1ccc(F)cc1)C(c1ccnc2ccccc12)N1CCN(CC(=O)N2CCCC2)CC1 (centres undefined)	nt	nt	nt	-7	nt
O=C(Cn1ncc2c1-c1ccccc1OC2)N1CCN(Cc2ccc3c(c2)OCO3)CC1	nt	-26%	0%	-24	4.7µM*
COCCCN1C(=O)C(CC(=O)NCCN2CCOCC2)CC(C(=O)N2CCCCCC2)=C1C (centres undefined)	nt	nt	nt	1	nt
COc1cc2c(cc1OC)C(COc1ccccc1OC)N(C(=O)c1ccccc1OC)CC2 (centres undefined)	nt	-4%	nt	-106*	nt
COc1ccc(NS(=O)(=O)c2ccc(NC(=O)c3cnn4c(C(F)F)cc(-c5ccc(C)cc5)nc34)cc2)cc1	?	-17%	3%	nt	0.83µM*
O=C(Nc1ccc(S(=O)(=O)N2CCOCC2)cc1)c1ccc(Cl)cc1	?	-14%	0%	17	?
Cc1nn(-c2ccccc2)c(N2CCCC2)c1/C=N/NC(=O)c1cc2ccccc2cc1O	?	6%	3%	2	?
Cc1cc(NC(=O)CSc2nc3ccccc3c(=O)n2C(C)c2ccccc2)no1 (centres undefined)	nt	10%	-3%	?	12µM*
CS(=O)(=O)Nc1cccc(-c2nccc(NCc3ccccc3)n2)c1	nt	nt	-7%	nt	nt
CC(C(=O)Nc1ncc([N+](=O)[O-])s1)N1C(=O)c2ccccc2S1(=O)=O (centres undefined)	3%	-3%	nt	14	10%
CC(C)=C[C@@H]1C[C@H](C)[C@H]2CC[C@H](C)c3c(O)c(O)c(C)c1c32	3.7µM*	-33%	nt	-6	10µM*
Cc1ccc2cc(CN(Cc3nnnn3Cc3ccco3)CC3CCCO3)c(=O)[nH]c2c1C (centres undefined)	?	18µM*	-23%	0	-26%
COc1ccc(C2=C(C(C)=O)Sc3nnc(-c4ccc(C)cc4)n3N2C(C)=O)cc1OC	nt	-3%	nt	-99*	nt
CC1CCCN(CCCNC(=O)c2ccc3c(c2)N(Cc2ccc(F)cc2)C(=O)c2ccccc2S3=O)C1 (centres undefined)	13µM*	-4%	nt	-22	12µM*
O=c1/c(=C/c2ccc(O)c([N+](=O)[O-])c2)sc2nc3ccccc3n12	11%	-13%	-6%	?	?
